# The source made the active and inactive calls. Unless noted, the rule behind the calls is not given here.
# How the values were obtained:
# [1] = compounds binding Alexa647 anti-His antibody – biochemical, small-molecule microarray, 635 nm fluorescence, artefact control for SMM control protein annotation, primary screen (AID 1128); conditions: higher = more signal;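 note: score merges feature fluorescence with signal-to-noise for each printed compound spot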
# [2] = system: Human papillomavirus type 1a E7 protein (residues 1-88); assay: HPV1a E7 small-molecule binders, primary screen, biochemical, small-molecule microarray, residues 1-88, 635 nm (AID 1129); conditions: small-molecule microarray binding, fluorescence 635 nm; higher = more signal
# [3] = target: Focal adhesion kinase 1 (Homo sapiens) (UniProt Q05397); assay: PTK2 protein binding on printed compound slides – biochemical, small-molecule microarray, 635/667 nm fluorescence, BSA, DTT, primary screen (AID 1130); conditions: 635 nm fluorescence, higher = more signal;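 note: composite of spot emission at 667 nm and signal to noise over triplicate slides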
# Sequence of Focal adhesion kinase 1 (Homo sapiens) (Q05397 whole entry, looked up): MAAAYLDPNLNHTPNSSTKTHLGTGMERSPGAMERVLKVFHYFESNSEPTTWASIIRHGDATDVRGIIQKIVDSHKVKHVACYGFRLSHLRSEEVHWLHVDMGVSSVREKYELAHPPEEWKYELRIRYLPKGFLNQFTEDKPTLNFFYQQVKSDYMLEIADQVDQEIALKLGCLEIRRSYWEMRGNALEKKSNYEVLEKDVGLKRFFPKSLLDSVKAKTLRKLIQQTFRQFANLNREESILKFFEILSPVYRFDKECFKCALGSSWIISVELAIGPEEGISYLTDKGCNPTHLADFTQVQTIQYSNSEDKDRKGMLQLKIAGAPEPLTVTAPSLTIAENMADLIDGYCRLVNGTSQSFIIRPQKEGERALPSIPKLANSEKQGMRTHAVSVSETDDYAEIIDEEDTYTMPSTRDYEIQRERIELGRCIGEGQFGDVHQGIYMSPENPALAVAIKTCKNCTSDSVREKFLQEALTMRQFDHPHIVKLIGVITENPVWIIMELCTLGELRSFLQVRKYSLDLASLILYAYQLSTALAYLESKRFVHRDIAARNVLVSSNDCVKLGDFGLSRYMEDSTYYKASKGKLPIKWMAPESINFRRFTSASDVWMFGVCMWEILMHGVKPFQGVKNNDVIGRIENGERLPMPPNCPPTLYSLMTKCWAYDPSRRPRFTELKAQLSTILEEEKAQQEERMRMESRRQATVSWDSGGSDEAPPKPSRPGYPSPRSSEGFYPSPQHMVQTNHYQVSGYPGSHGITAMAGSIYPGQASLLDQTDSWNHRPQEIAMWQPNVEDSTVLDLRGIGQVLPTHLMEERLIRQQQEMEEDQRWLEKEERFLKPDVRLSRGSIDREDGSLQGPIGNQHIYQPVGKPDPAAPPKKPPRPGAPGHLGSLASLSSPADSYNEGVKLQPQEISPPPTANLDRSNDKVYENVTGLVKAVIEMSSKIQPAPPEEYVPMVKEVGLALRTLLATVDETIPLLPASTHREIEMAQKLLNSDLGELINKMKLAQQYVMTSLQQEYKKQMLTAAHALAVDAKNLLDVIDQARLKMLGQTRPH
# [4] = system: Fibrinogen (Alexa647-labelled); assay: Alexa647-fibrinogen binding to printed small molecules – biochemical, small-molecule microarray, 635/667 nm fluorescence, artefact control for SMM control-protein annotation, profiling panel (AID 1131); conditions: fibrinogen-A647 binding fluorescence, higher = more signal;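 note: z-score merges 667 nm fluorescence with per-spot signal-to-noise over triplicate slides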
# [5] = target: Follistatin (Homo sapiens) (UniProt P19883); assay: FST protein binding to printed compounds – biochemical, small-molecule microarray, 635/667 nm fluorescence, primary screen (AID 1132); conditions: 635 nm fluorescence, higher = more signal
# Sequence of Follistatin (Homo sapiens) (P19883 whole entry, looked up): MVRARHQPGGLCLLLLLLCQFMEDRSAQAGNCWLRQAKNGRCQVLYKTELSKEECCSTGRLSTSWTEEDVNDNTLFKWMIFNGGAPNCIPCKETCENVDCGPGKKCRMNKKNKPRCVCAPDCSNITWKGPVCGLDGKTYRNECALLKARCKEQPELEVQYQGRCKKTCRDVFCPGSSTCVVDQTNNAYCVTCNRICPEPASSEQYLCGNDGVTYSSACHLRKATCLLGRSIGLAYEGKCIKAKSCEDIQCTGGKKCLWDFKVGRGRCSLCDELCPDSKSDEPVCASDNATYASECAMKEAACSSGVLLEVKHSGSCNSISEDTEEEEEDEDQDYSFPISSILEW
# [6] = target: Fibroblast growth factor 2 (Homo sapiens) (UniProt P09038); assay: basic fibroblast growth factor binding to printed compounds – biochemical, small-molecule microarray, 635/667 nm fluorescence, primary screen (AID 1133); conditions: FGF2, fluorescence 635/667, higher = more signal
# Sequence of Fibroblast growth factor 2 (Homo sapiens) (P09038 whole entry, looked up): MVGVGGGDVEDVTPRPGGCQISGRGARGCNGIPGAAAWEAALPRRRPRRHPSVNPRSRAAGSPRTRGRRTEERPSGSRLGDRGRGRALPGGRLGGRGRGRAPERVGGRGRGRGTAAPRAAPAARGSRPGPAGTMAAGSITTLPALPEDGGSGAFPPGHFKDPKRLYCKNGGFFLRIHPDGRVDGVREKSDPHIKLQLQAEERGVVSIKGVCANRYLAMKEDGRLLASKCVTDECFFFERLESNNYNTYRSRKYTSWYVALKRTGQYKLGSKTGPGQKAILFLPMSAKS
# [7] = JC-1 mitochondrial potential readout, lung cancer cells – cell-based, A549, JC-1 fluorescence, basal, 24 h, 100 nL, profiling panel (AID 1138); conditions: higher = more signal;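 note: A549 lung adenocarcinoma cells under basal conditions with no added stimulus; test concentration not given here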
# Lefty1 = Lefty1 protein binding to printed compounds – biochemical, small-molecule microarray, 635/667 nm fluorescence, primary screen (AID 1139); conditions: fluorescence 635/667, higher = more signal
# [8] = system: wheat germ agglutinin (Triticum aestivum), Alexa647-labelled; assay: Alexa647-WGA lectin binding to printed small molecules – biochemical, small-molecule microarray, 635/667 nm fluorescence, artefact control for SMM control-protein annotation, profiling panel (AID 1140); conditions: WGA-A647 binding, 635 nm fluorescence, higher = more signal;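 note: score merges 667 nm feature emission with signal to noise over triplicate slides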
# [9] = target: Luciferin 4-monooxygenase (Photinus pyralis) (UniProt P08659); assay: inhibition of purified Photinus pyralis luciferase – biochemical, luminescence, purified enzyme, 2006 set, primary screen (AID 1141); conditions: purified firefly luciferase, SteadyGlo luminescence, 30 min; higher = more signal, called active from +8 up or from −8 down;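 note: cell-free assay with purified firefly luciferase at 100 ng per well in PBS; test concentration not given here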
# Sequence of Luciferin 4-monooxygenase (Photinus pyralis) (P08659 whole entry, looked up): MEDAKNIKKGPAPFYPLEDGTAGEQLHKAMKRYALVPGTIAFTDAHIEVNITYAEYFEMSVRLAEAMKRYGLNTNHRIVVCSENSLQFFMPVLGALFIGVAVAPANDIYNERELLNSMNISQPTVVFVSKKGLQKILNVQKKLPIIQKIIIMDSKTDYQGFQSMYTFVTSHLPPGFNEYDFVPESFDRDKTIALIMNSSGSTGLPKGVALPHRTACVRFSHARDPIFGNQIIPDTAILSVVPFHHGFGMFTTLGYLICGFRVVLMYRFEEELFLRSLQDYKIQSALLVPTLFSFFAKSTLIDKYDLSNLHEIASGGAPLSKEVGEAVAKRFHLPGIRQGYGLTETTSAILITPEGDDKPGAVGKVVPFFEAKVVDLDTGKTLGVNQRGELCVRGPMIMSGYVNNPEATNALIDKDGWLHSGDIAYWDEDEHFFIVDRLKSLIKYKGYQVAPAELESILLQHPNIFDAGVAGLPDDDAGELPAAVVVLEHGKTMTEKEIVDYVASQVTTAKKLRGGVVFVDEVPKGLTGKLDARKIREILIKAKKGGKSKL
# [10] = system: Wnt5a (protein binding on small-molecule microarray); assay: small molecules binding Wnt5a protein – biophysical, small-molecule microarray, 635/667 nm fluorescence, primary screen (AID 1142); conditions: 635 nm fluorescence, higher = more signal;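 note: fluorescence read at 667 nm with signal to noise per printed feature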
# [11] = ATP-based viability of Huh7 replicon cells – cell-based, CellTiter-Glo luminescence, basal, 48 h, cytotoxicity control for HCV replication inhibitor project, primary screen (AID 1143); conditions: higher = more signal, called active from +8 up or from −8 down;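 note: Huh7 hepatoma cells carrying a hepatitis C replication reporter with no stimulus; test concentration not given here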
# [12] = Pseudomonas biofilm growth suppression – PAO1 strain, BacTiter-Glo luminescence, LB-PBS, primary screen (AID 1144); conditions: P. aeruginosa PAO1 biofilm, 12 h, higher = more signal
# [13] = basal CRE-LacZ reporter activity in PC12 – cell-based, unstimulated, primary screen (AID 1145); conditions: no forskolin, luminescence, 4.5 h, higher = more signal, called active from +8 up or from −8 down
# [14] = forskolin-driven CRE-LacZ activity in PC12 – cell-based, CRE-LacZ reporter, forskolin-stimulated, primary screen (AID 1146); conditions: luminescence, 4.5 h, higher = more signal, called active from +8 up or from −8 down;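 note: PC12 cells with 6xCRE LacZ reporter stimulated by forskolin 10 µM; beta-galactosidase reporter signal reflecting CREB driven transcription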
# [15] = target: Streptavidin (Streptomyces avidinii) (UniProt P22629); assay: compounds binding control protein streptavidin – biophysical, small-molecule microarray, 635/667 nm fluorescence, artefact control for SMM compound annotation, primary screen (AID 1147); conditions: higher = more signal;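 note: signal reflects streptavidin binding to arrayed compounds as a control protein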
# Sequence of Streptavidin (Streptomyces avidinii) (P22629 whole entry, looked up): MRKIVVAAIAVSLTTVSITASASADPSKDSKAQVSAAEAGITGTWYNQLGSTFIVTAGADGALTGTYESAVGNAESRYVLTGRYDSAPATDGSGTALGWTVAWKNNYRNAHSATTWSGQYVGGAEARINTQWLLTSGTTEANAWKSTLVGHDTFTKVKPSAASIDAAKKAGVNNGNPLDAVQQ
# [16] = probe aInhba binding on compound microarray – biochemical, small-molecule microarray, 635/667 nm fluorescence, primary screen (AID 1148); conditions: higher = more signal;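 note: score merges 667nm spot fluorescence with signal-to-noise for antibody binding to printed compounds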
# Torsin-1A (Homo sapiens) [17] = target: Torsin-1A (Homo sapiens) (UniProt O14656); assay: TOR1A wild-type binding on microarray – cell lysate, small-molecule microarray, lysate, 635/667 nm, primary screen (AID 1149); conditions: COS7 hTOR1A-WT lysate, 635 nm fluorescence, higher = more signal
# Sequence of Torsin-1A (Homo sapiens) (O14656 whole entry, looked up): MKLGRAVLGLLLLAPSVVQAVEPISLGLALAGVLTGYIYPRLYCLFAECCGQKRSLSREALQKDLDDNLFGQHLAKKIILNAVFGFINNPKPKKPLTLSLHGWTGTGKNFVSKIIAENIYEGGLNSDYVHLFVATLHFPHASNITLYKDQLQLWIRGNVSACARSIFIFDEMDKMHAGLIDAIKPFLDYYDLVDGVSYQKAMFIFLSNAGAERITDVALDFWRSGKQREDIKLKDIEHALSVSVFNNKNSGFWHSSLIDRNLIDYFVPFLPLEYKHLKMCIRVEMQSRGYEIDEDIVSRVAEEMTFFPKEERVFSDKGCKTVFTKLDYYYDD
# Torsin-1A (Homo sapiens) [18] = target: Torsin-1A (Homo sapiens) (UniProt O14656); assay: torsin A mutant lysate binding on microarrays – cell lysate, small-molecule microarray, COS7 lysate, 635/667 nm fluorescence, primary screen (AID 1150); conditions: COS7 hTOR1A mutant lysate, 635 nm fluorescence, higher = more signal;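 note: score pools 667 nm emission and signal to noise measuring lysate protein binding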
# [19] = system: Sonic hedgehog protein (Shh); assay: Sonic hedgehog microarray binding compounds – biochemical, small-molecule microarray, 635/667 nm fluorescence, primary screen (AID 1151); conditions: 635 nm fluorescence, higher = more signal;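 note: Shh protein binding to compounds spotted on small-molecule microarray slides; score combines spot fluorescence intensity with signal-to-noise across triplicate slides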
SMILES,composite z-score [1],composite z-score [2],composite z-score [3],composite z-score [4],composite z-score [5],composite z-score [6],z-score [7],composite z-score (Lefty1),composite z-score [8],z-score [9],composite z-score [10],z-score [11],z-score [12],z-score [13],z-score [14],composite z-score [15],composite z-score [16],composite z-score (Torsin-1A (Homo sapiens) [17]),composite z-score (Torsin-1A (Homo sapiens) [18]),composite z-score [19]
NC(=O)N1C(=O)C2C(C1=O)C1C=C(c3ccc(CO)cc3)C2C(c2cccs2)N1Cc1cccc(OC(F)(F)F)c1 (stereo not given),1.16,0.0253,0.556,-0.0767,0.704,-0.365,1.22,0.444,0.949,-2.17 (inactive),0.24,-3.63 (inactive),0.945 (inactive),1.08 (inactive),-1.58 (inactive),0.514,0.29,0.635,0.522,0.235
CCOC(=O)C[C@H]1[C@H](OC(=O)c2cc3ccccc3oc2=O)[C@@H](NC(=O)c2ccccc2)c2cc(OCCCO)ccc2N1C(=O)c1ccc2ccccc2n1,0.255,0.625,-0.148,0.586,1.19,0.563,-0.339,0.87,0.345,0.409 (inactive),0.343,-0.468 (inactive),0.594 (inactive),9.1 (active),-0.539 (inactive),0.865,-0.0405,0.0356,0.611,0.954
C[N+](C)(C)CCCC[C@@H]1NC(=O)[C@H]2C[C@@H](C(=O)NCCCCCCNC(=O)CS)[C@@H](c3cccc(OCCO)c3)N2C1=O,1.03,-0.945,0.434,-1.56,0.897,0.885,-0.32,-1.36,0.396,-0.252 (inactive),-0.298,0.2 (inactive),-0.635 (inactive),-0.683 (inactive),0.0114 (inactive),-0.667,-0.21,-0.182,-0.14,-0.396
C=CCOC(=O)[C@H]1[C@@H]2C(=O)O[C@@H](c3ccccc3)[C@@H](c3ccccc3)N2[C@@H](c2ccc(OCCOC(=O)[C@H]3C[C@H]4C(=O)N[C@@H](CCCCNC(C)=O)C(=O)N4[C@H]3c3cccc(OCCO)c3)cc2)[C@]12C(=O)Nc1ccccc12,2.14,1.18,-0.333,0.525,1.31,1.53,-0.472,1.08,0.38,-0.487 (inactive),0.791,-1.1 (inactive),-0.292 (inactive),-1.08 (inactive),-0.908 (inactive),-0.365,-0.21,0.983,0.934,2.07
O=C1C[C@@](C(=O)NCC(F)(F)F)(c2ccc([N+](=O)[O-])cc2)[C@@H](c2ccc(CO)cc2I)N1C1CCCCC1,0.226,1.25,0.466,0.9,1.05,1.26,1.8,0.394,0.834,0.59 (inactive),0.318,-4.26 (inactive),-0.148 (inactive),0.558 (inactive),-0.503 (inactive),0.514,-0.0421,0.281,0.35,0.491

# From PubChem BioAssay
